According to PubChem BioAssay AID1963322 (National Center for Advancing Translational Sciences (NCATS), 2024):
Results filed as inconclusive are left out. Active and inactive are the calls of the source. Calls come from the whole dose curve.

These compounds were tested against cAMP-dependent protein kinase catalytic subunit alpha (Homo sapiens) (UniProt P17612) (assay: Protein Kinase A (PKA-HiBiT) SDR gain of signal screen). Conditions: PKA-HiBiT structural dynamics response (SDR), luminescence gain of signal; series mostly up to 32.9 µM; activity change, positive = signal gain: at the top concentration.
Outline: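 PKA-N-HiBiT enzyme at 10 nM final was preincubated with compounds for 30 min at room temperature, protected from light. Nano-Glo HiBiT reagent was then added for 10 min, and luminescence was read by CCD imager. H-89 served as positive control.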

Activity change, positive = signal gain, inactive:
COc1cc(N2CCN(C)CC2)ccc1Nc1nc(N)c(C(=O)c2c(Cl)cccc2Cl)s1 -3.27%
CNc1ncc2cc(-c3cc(NC(=O)NCCC(C)(C)C)c(F)cc3C)c(C)nc2n1 2.19%
COc1ccccc1-c1c[nH]c2ncc(-c3cncc(C(=O)N(C)C)c3)cc12 14.2%
COc1cc2ncnc(Nc3ccc(F)c(Cl)c3)c2cc1OCCCN1CCOCC1 10%
COc1cc2c(Oc3ccc4[nH]c(C)cc4c3F)ncnc2cc1OCCCN1CCCC1 5.25%
C=CC(=O)N1CCC(Oc2cc3c(Nc4ccc(Cl)c(Cl)c4F)ncnc3cc2OC)CC1 8.76%
Cc1cc(C)c(/C=C2\C(=O)Nc3ccccc32)[nH]1 -43.1%
CN1CCN(CCOc2cc(OC3CCOCC3)c3c(Nc4c(Cl)ccc5c4OCO5)ncnc3c2)CC1 5.07%
CO[C@H]1/C=C/O[C@@]2(C)Oc3c(C)c(O)c4c(O)c(c(/C=N\N5CCN(C6CCCC6)CC5)c(O)c4c3C2=O)NC(=O)/C(C)=C\C=C\[C@H](C)[C@H](O)[C@@H](C)[C@@H](O)[C@@H](C)[C@H](OC(C)=O)[C@@H]1C -45.8%
CCN(CC)CCOc1ccc(Nc2ncc3cc(-c4c(Cl)cccc4Cl)c(=O)n(C)c3n2)cc1 -49.5%
CCn1c(=O)c(-c2ccc(Cl)cc2Cl)cc2cnc(Nc3ccc(N4CCNCC4)c(F)c3)nc21 15.1%
Cc1ccc(-n2nc(C(C)(C)C)cc2NC(=O)NCc2cc(F)ccc2Oc2ccc3c(cnn3CCO)c2)cc1 -20.1%
O=c1cc(N2CCOCC2)nc2c3ccccc3ccn12 2.48%
CNC(=O)c1ccccc1Sc1ccc2c(/C=C/c3ccccn3)n[nH]c2c1 -5.73%
Cc1cc(Nc2cc(N3CCN(C)CC3)nc(Sc3ccc(NC(=O)C4CC4)cc3)n2)n[nH]1 -6.42%
O=C(NOCC(O)CO)c1cc(Br)c(F)c(F)c1Nc1ccc(I)cc1F (stereo not given) -34.9%
COc1cc2c(cc1OC)-c1[nH]nc(Nc3cccc(F)c3)c1C2 5.36%
CNC(=O)c1ccccc1Nc1nc(Nc2ccc(N3CCOCC3)cc2OC)ncc1Cl 19.9%
CN1CCN(CCCNc2ncc(Cl)c(-c3cc4c(C(=O)NC5CC5)cccc4s3)n2)CC1 -4.3%
O=C(NCCO)c1cccc(-c2cc(Nc3ccc(OC(F)(F)F)cc3)ncn2)c1 1.64%
Nc1ncnc2c1c(-c1cnc3[nH]ccc3c1)nn2C1CCCC1 13.7%
COc1cc2ncnc(-n3nc(-c4ccccn4)nc3N)c2cc1OC 6.78% [at 16.4 µM]
Cc1ccc(NC(=O)N2CCN(c3nc(N)nc4sc(-c5cccnc5)nc34)CC2)cc1 4.4%
Cc1cc(NC(=O)c2ccc(C)c(Nc3nccc(-c4cccnc4)n3)c2)cc(-n2cnc(C)c2)c1 -7.69%
N#Cc1ccc2ncnc(NCCc3ccccc3)c2c1 -3.27%
CCN1CCN(Cc2ccc(NC(=O)c3ccc(C)c(NC(=O)c4cncc(-c5cccs5)c4)c3)cc2C(F)(F)F)CC1 16.5%
CCCCNc1ncc2c(-c3ccc(S(=O)(=O)N4CCOCC4)cc3)nn(C3CCC(O)CC3)c2n1 (stereo not given) 15.8%
Cc1ccc(C(=O)Nc2ccc(Oc3cc4cnn(C)c4cc3-c3cn[nH]c3)c(F)c2)c(=O)n1-c1ccc(F)cc1 8.3%
C=CC(=O)Nc1cc2c(Nc3ccc(F)c(Cl)c3)ncnc2cc1OCCCN1CCOCC1 4.93%

Potency, active:
CC[C@@](C)(Nc1ccnc(-c2c[nH]c3ncccc23)n1)C(=O)NCC(F)(F)F 12000 nM
COc1cc(N2CCC(N3CCN(C)CC3)CC2)ccc1Nc1ncc(Cl)c(Nc2ccccc2P(C)(C)=O)n1 5550 nM
CCOc1ccn(-c2ccc(F)cc2)c(=O)c1C(=O)Nc1ccc(Oc2ccnc(N)c2Cl)c(F)c1 813 nM
COc1cc(N2CCOCC2)ccc1Nc1ncc(Cl)c(Nc2ccccc2NS(C)(=O)=O)n1 1340 nM
CN(c1ncccc1CNc1nc(Nc2ccc3c(c2)CC(=O)N3)ncc1C(F)(F)F)S(C)(=O)=O 4410 nM
Cn1cc(-c2[nH]c3cc(NC(=O)[C@H](N)C4CCCCC4)cc4c3c2C=NNC4=O)cn1 600 nM
